{"source": "PubChem BioAssay (Tox21)", "note": "Results filed as inconclusive are left out. Entries that show only a call come without a potency. Calls of active or inactive are those of the source. Calls follow the shape of the full dose curve. Potency is read from the fitted curve at half-maximal effect.", "data": [{"target": "Retinoic acid receptor RXR-alpha (Homo sapiens) (UniProt P19793)", "sequence (P19793 whole entry, looked up)": "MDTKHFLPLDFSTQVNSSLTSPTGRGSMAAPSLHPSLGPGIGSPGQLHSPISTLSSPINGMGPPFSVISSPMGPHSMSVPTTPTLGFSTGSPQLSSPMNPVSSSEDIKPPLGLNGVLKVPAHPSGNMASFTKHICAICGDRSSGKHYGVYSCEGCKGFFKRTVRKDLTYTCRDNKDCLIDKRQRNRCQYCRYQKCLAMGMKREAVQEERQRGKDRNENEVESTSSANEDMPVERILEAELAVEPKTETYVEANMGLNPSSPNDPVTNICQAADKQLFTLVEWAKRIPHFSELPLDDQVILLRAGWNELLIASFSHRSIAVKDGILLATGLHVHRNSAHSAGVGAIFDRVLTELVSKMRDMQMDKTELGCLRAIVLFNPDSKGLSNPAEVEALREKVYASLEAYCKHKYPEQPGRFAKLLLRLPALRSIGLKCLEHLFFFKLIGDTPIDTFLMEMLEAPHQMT", "test": "qHTS assay to identify small molecule agonists of the RXR signaling pathway (AID 1159527); also: nearly all actives have a fitted effect of over 35% in size", "conditions": "HEK293T RXRa-UAS-bla, beta-lactamase ratio, 16 h; series mostly up to 76.8 µM", "excerpt": "U.S. Tox21 Program National Center for Advancing Translational Sciences [NCATS] NIH Chemical Genomics Center [NCGC] U.S. Environmental Protection Agency [EPA] National Institutes of Environmental Health Sciences [NIEHS] National Toxicology Program [NTP] U.S. Food and Drug Administration [FDA] Tox21 Assay Overview: The Retinoid X receptor (RXR), a nuclear hormone receptor expressed in liver, spleen, placenta, epidermis, central nervous system. These receptors are able to form homo and heterodimers with other nuclear receptors and due to this heterodimerizing ability, RXR functions as master regulators producing diverse physiological effects. Three subtypes of RXR exist; alpha, beta and gamma. Retinoid X receptor alpha (RXR-alpha) has potential roles in metabolic signaling pathways, skin alopecia, dermal cysts, cardiac development, insulin sensitization etc. Therefore screening environmental chemicals on RXR-alpha signaling can be used for the studies focused on such therapeutic applications. For quantification of RXR-alpha ligands signaling, GeneBLAzer RXR alpha-UAS-bla HEK 293T (Life Technologies, Carlsbad, CA) cells containing a beta-lactamase reporter-gene under control of Retinoid X receptor-alpha response element were used to screen Tox21 10K library.\nTox21 Assay Protocol Summary: RXR-alpha HEK 293T cells were dispensed at 2,000 cells/6 uL of assay medium containing 2% charcoal-stripped FBS using a Multidrop Combi (ThermoFisher Scientific, Waltham, MA) dispenser. The assay was performed in black wall/clear-bottom 1536-well plates (Greiner Bio-One North America Inc. Monroe, NC). 9-cis retinoic acid was used as a positive control in the agonist mode screen. After the assay plates were incubated at 37 C and 5% CO2 for 5 hr, 23 nL of compounds dissolved in DMSO, positive controls or DMSO only were transferred to the assay plate by a Pintool station (Kalypsys, San Diego, CA). The assay plates were incubated at 37 C and 5% CO2 for 16 hr. One uL of LiveBLAzer B/G FRET substrate (Life Technologies) was added using a Flying Reagent Dispenser (Aurora Discovery, San Diego, CA) and the plates were incubated at room temperature for 2 hr. Fluorescence intensity (405 nm excitation, 460/530 nm emission) was measured using an Envision plate reader (PerkinElmer, Shelton, CT).", "values": [{"smiles": "Nc1[nH]c(=O)ncc1F", "Potency": "inactive"}, {"smiles": "O=C(O)CCNC(=O)c1ccc(N=Nc2ccc(O)c(C(=O)O)c2)cc1", "Potency": "inactive"}, {"smiles": "C=CCOCC(O)CS(=O)(=O)O", "note": "(stereo not given)", "Potency": "inactive"}, {"smiles": "CC(=O)c1ccc(C)cc1", "Potency": "inactive"}, {"smiles": "CCN(CC)C(=O)c1ccc(O)c(OC)c1", "Potency": "inactive"}, {"smiles": "CCn1cc(C(=O)O)c(=O)c2cc(F)c(N3CCN(C)CC3)cc21", "activation": "8.93% [at 15.8 µM] (inactive)"}, {"smiles": "OCc1ccccn1", "Potency": "inactive"}, {"smiles": "c1ccc(CCCc2ccccn2)cc1", "Potency": "inactive"}, {"smiles": "CC1(C)SC(C)(C)SC(C)(C)S1", "Potency": "inactive"}, {"smiles": "CC1=CCC2C(C1)C2(C)C", "note": "(stereo not given)", "Potency": "inactive"}, {"smiles": "CC(C)CCCCCCN", "Potency": "inactive"}, {"smiles": "C=CCn1c(=O)n([C@@H]2O[C@H](CO)[C@@H](O)[C@H]2O)c2nc(N)[nH]c(=O)c21", "Potency": "inactive"}, {"smiles": "CC(C)CCCC(C)NCCC(C)C", "note": "(stereo not given)", "Potency": "inactive"}, {"smiles": "C(=C(c1ccccc1)c1ccccc1)c1ccccc1", "Potency": "inactive"}, {"smiles": "CC(=O)N[C@@H](CCC(N)=O)C(=O)O", "Potency": "inactive"}, {"smiles": "C=C(C)C(=O)NCCCN(C)C", "Potency": "inactive"}, {"smiles": "CCCCCOC(=O)Nc1nc(=O)n([C@@H]2O[C@H](C)[C@@H](O)[C@H]2O)cc1F", "Potency": "inactive"}, {"smiles": "OC1OC[C@@H](O)[C@H](O)[C@H]1O", "note": "(stereo not given in full)", "Potency": "inactive"}, {"smiles": "NC(N)=NS(=O)(=O)c1ccc(N)cc1", "Potency": "inactive"}, {"smiles": "COC[C@H](c1ccc(C(F)(F)F)cc1)N1CCN(C2(C)CCN(C(=O)c3c(C)ncnc3C)CC2)C[C@H]1C", "Potency": "inactive"}, {"smiles": "OCC(O)[C@@H](O)[C@H](O)[C@H](O)CO[C@H]1O[C@H](CO)[C@@H](O)[C@H](O)[C@H]1O", "note": "(stereo not given in full)", "Potency": "inactive"}, {"smiles": "CCC(=O)c1cccc(Cl)c1", "Potency": "inactive"}, {"smiles": "CC(C)N1C(=O)c2ccccc2C1=O", "Potency": "inactive"}, {"smiles": "CC(C)=CCC/C(C)=C/C(=O)O", "Potency": "inactive"}, {"smiles": "Cc1ccccc1Br", "Potency": "inactive"}, {"smiles": "CNc1ncnc2nc[nH]c12", "Potency": "inactive"}, {"smiles": "Cc1cc(C)c(NC(=O)CN(CC(=O)O)CC(=O)O)c(C)c1Br", "Potency": "inactive"}, {"smiles": "CCCCCCC(CCCCCCCCCCC(=O)OCC(COC(C)=O)OC(C)=O)OC(C)=O", "note": "(stereo not given)", "Potency": "inactive"}, {"smiles": "COc1cc(C(=O)N2CCOCC2)cc(OC)c1OC", "Potency": "inactive"}, {"smiles": "CC(C)=CC(=O)O", "Potency": "inactive"}, {"smiles": "CCCCCCCCCCCCCCCCCCOCC(O)CO", "note": "(stereo not given)", "Potency": "inactive"}, {"smiles": "O=C1C(CCS(=O)c2ccccc2)C(=O)N(c2ccccc2)N1c1ccccc1", "note": "(stereo not given)", "Potency": "inactive"}, {"smiles": "COc1cccc(OC)c1", "Potency": "inactive"}, {"smiles": "CN(C)N=Nc1ccccc1", "Potency": "inactive"}, {"smiles": "CC(C)(C)CC(C)(C)N", "Potency": "2.12 µM (active)"}, {"smiles": "Nc1cc(C(Cl)=C(Cl)Cl)c(S(N)(=O)=O)cc1S(N)(=O)=O", "Potency": "inactive"}, {"smiles": "CC/C=C\\C#N", "Potency": "inactive"}, {"smiles": "Nc1nc(F)nc2c1ncn2[C@@H]1O[C@H](CO)[C@@H](O)[C@@H]1O", "Potency": "inactive"}, {"smiles": "CC1(C)OC(=O)Nc2ccc(Br)cc21", "Potency": "inactive"}, {"smiles": "Cc1c(F)cc2c(=O)c(C(=O)O)cn3c2c1CCC3C", "note": "(stereo not given)", "Potency": "inactive"}]}]}
